# In the library only some 1.6% were active in any assay of this set; here they are far more common.
# ugtP null kill = compounds lethal to S. aureus RN4220 ugtP deletion mutant. AID 1259309. OD600 growth, 16 h. growth inhibition, % (no concentration beside the values). hit rate 0.54% among 330,000; in the data active = growth inhibition above about 68%;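 also: plate controls were untreated wells for no effect and antibiotic for full effect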
# Mtb hypoxia rep = Mtb hypoxia fluorescent reporter inhibition; M. tuberculosis hypoxia-regulated fluorescent reporter, fluorescence; hit rate 0.1% among 300,000; fluorescence inhibition, % (concentration not given with the values); AID 1159583; in the data active = fluorescence inhibition mostly above about 23%, no sharp cut-off; inactive = mostly below about 17%
# CCHFV vOTU inh = blocks the CCHF virus ovarian tumor domain protease; CCHFV vOTU protease, Pep-AMC fluorescence; inhibition, % at 11.5 µM; hit rate 0.55% among 370,000; in the data active = inhibition above about 30%; also: 0% = vehicle wells with enzyme and 100% = no enzyme wells
# Sa RN4220 lethal = kills Staphylococcus aureus RN4220; S. aureus RN4220 growth, OD600, 16 h; inhibition, % (concentration not given with the values); hit rate 0.33% among 330,000; in the data active = inhibition above about 85%;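 also: plate controls were untreated cells for no effect and reference antibiotic for full effect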
# RecA intein inh = inhibitors of M. tuberculosis RecA intein splicing; hit rate 0.75% among 290,000; AID 2221; P9WHJ3; cell-free RecA intein splicing, fluorescence; inhibition, % (no concentration beside the values); in the data active = inhibition above about 30%;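 also: 0% = vehicle wells and 100% = reference inhibitor control wells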
# Target sequence (P9WHJ3 whole entry, looked up): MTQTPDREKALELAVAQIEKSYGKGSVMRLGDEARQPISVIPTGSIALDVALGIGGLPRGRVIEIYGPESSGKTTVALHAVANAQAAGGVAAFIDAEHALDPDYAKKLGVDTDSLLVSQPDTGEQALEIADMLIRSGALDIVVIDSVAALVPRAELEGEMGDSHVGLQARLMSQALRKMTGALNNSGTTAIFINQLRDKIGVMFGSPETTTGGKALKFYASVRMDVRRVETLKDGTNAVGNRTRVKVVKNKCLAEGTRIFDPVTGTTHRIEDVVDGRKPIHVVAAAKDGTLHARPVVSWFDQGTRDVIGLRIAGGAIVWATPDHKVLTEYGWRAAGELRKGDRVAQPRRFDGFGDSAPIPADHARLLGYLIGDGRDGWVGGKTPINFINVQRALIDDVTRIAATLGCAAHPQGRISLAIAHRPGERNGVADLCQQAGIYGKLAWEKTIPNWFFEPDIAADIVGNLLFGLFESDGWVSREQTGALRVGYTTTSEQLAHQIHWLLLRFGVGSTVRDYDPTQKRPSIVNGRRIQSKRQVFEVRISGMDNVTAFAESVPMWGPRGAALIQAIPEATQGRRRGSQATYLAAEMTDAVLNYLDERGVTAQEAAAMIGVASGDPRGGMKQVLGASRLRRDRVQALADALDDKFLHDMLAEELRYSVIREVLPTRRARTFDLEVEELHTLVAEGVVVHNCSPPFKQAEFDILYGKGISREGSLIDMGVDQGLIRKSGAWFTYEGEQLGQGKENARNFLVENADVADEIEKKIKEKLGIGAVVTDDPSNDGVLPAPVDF
# BJeLR viability = BJeLR cell viability loss; BJeLR (HRASV12) viability, CellTiter-Glo ATP luminescence, 48 h; inhibition, % (no concentration beside the values); hit rate 0.17% among 300,000; in the data active = inhibition above about 50%
# Numbers without * were called inactive; . = not tested or not shown; ! = a repeat was not active.
SMILES,ugtP null kill,Mtb hypoxia rep,CCHFV vOTU inh,Sa RN4220 lethal,RecA intein inh,BJeLR viability
COc1ccc(-c2nnc(NC(=O)c3ccc(S(=O)(=O)N(C)CC4CCCO4)cc3)o2)c(OC)c1 (configuration not stated),100.5*,-0.6,10.6,-6.9,3.4,-1.3
CC[C@@H](C)[C@@H]1CN([C@@H](C)CN2CCC[C@H]2CN2C(N)=NC[C@H]2CC(C)C)C(=N)N1CCc1ccc(Cl)c(Cl)c1,.,.,10.0,.,.,.
FCCCOc1ccc(C=NOCc2ccc(Cl)cc2)cc1,85.4*,.,.,-2.7,.,.
O=C1c2ccccc2-c2nnc(-c3ccc(O)cc3)cc21,-0.6,5.4,-7.0,12.1,48.7*,-4.1
CC1(C)CC[C@]2(C(=O)O)CC[C@]3(C)C(=CC[C@@H]4[C@@]5(C)CC[C@H](O)C(C)(C)[C@@H]5CC[C@]43C)[C@@H]2C1,.,.,-2.1,.,.,.
COc1ccc(-c2ccc3c(c2)OC(=Cc2ccsc2)C3=O)cn1,-25.5,6.6,.,6.2,.,.
COc1ccc(N2C(=O)CC(Sc3ncn[nH]3)C2=O)c(OC)c1 (configuration not stated),29.1,16.4,54.7*,18.9,3.6,-2.8
COc1ccc(C(=O)CC(=O)C(=O)Nc2ccc(C)cc2Cl)cc1,20.1,8.7,-6.0,25.1,0.6,0.4
O=C(Nc1ccc(Cl)c(C(F)(F)F)c1)C1CC=CC2CCN(Cc3ccc(Cl)c(Cl)c3)C(=O)C21 (configuration not stated),-3.3,9.6,.,-9.6,.,.
CCc1ccc(/C=C2/SC(=S)N(CCC(=O)NCCCN3CCOCC3)C2=O)cc1,11.2,9.5,2.1,2.1,-1.3,105.7*
CCN(CC)C(=O)CSc1nsc(SCC(=O)N(CC)CC)c1C#N,3.8,.,11.8,1.1,.,.
CCOC(=O)[C@]12Cc3ccsc3C1N(Cc1ccccc1)C(=O)c1ccccc12 (some centres not stated),8.6,5.7,.,7.5,.,.
CC(NC(=O)c1nc[nH]c1C(=O)NCc1ccccc1)c1ccccc1 (configuration not stated),-0.4,10.7,.,1.4,.,.
CCOC(=O)C1C2COc3ccc(Cl)cc3C2N2C(=O)c3cc(F)c(F)cc3NC(=O)[C@@]12C (some centres not stated),-38.2,-3.0,.,-5.0,.,.
CC(=O)N1C(Cc2ccccc2)C=C[C@]1(C)C(=O)NCCN1CCOCC1 (some centres not stated),-1.0,5.4,.,3.1,.,.
Cc1cc(NC(=O)c2ccc(S(=O)(=O)N(C)CC3CCCO3)cc2)no1 (configuration not stated),8.9,6.0,4.4,0.6,3.7,-6.4
O=C(O)c1cc2c(s1)CCCC2,7.5,5.4,5.9,5.0,.,-1.9
CCOC(=O)N1CCC2(CC1)C(C#N)=C(N)Oc1n[nH]c(CSc3ccc(C)cc3)c12,5.2,.,17.4,1.7,50.5*,-0.2
COc1cc(/C=C2\C(=O)N(c3cccc(C(=O)O)c3)N=C2C)ccc1OCc1ccccc1,.,.,-0.7,.,.,.
CC(C(=O)NC1C(=O)N2C(C(=O)O)=C(CSc3nnnn3C)CSC12)n1cc(Br)cn1 (configuration not stated),99.8*,.,-2.8,100.2*,0.7,-9.4
CC(=O)OC1CC[C@@]2(C)C(=CCC3C2CC[C@]2(C)C(=O)CCC32)C1 (some centres not stated),87.1*,-2.6,.,-4.9,.,.
Cc1cc(C(=O)N/N=C/c2cccc(OC(=O)c3ccco3)c2)n[nH]1,.,.,-5.5,.,43.9*,12.1
CC(=O)n1cc(C2C=C(C(=O)Nc3ccccc3)OC(OCc3ccc(CO)cc3)C2)c2ccccc21 (configuration not stated),-5.4,1.4,.,-2.0,.,.
COC(=O)/C(=C1/Oc2cc(C)oc(=O)c2S1)C(F)(F)F,.,.,-12.5,.,44.1*,11.7
CCOc1ccc(OCc2cccc(C(=O)O)c2)cc1,23.2,2.5,-2.6,3.6,0.6,55.3*
SMILES,ugtP null kill,Mtb hypoxia rep,CCHFV vOTU inh,Sa RN4220 lethal,RecA intein inh,BJeLR viability
Cc1[nH]n(-c2ccccc2)c(=O)c1C=Nc1cnc2ccccc2c1,-5.2,5.6,-26.5,6.9,-2.9,6.8
COc1ccc(F)c(C2C(C#N)=C(N)Oc3n[nH]c(C(C)(C)C)c32)c1 (configuration not stated),6.9,-6.4,21.8,5.3,7.2,-9.7
CCOc1ccc(-n2c(O)c(C=Nc3ccc(N(CC)CC)cc3)c(=O)[nH]c2=O)cc1,-16.7,0.4,-9.3,3.4,-3.5,-3.5
CC1CN(C(C)CO)C(=O)Cc2cc(NC(=O)Nc3ccccc3)ccc2OC1CN(C)C(=O)Nc1ccc2c(c1)OCO2 (configuration not stated),4.2,-6.7,.,6.8,.,.
NC1=NCC(Cc2ccc(O)cc2)N1CCC12CC3CC(CC(C3)C1)C2 (configuration not stated),100.8*!,8.4,.,100.5*!,.,.
C=C1C(=O)C=C2CN(C(=O)c3ccccc3)[C@@](Cc3ccc(F)cc3)(C(=O)OC)[C@@H]12,.,.,.,.,21.9,107.4*
CCCCNC(=O)C1CCCN1S(=O)(=O)c1cccc2cccnc12 (configuration not stated),-2.2,7.8,.,1.0,.,.
CC(=O)Oc1c(C)cc(Cl)cc1C(=O)Nc1ccc([N+](=O)[O-])cc1Cl,96.0*,.,-4.1,97.9*,3.3,.
Cc1cc2nc(/C=C/c3cccnc3)[nH]c2cc1C,-1.5,11.9,-347.1,0.0,-5.0,53.0*
CC(C)CC1CN=C(Nc2ccccc2)N1CCCCc1ccccc1 (configuration not stated),-1.3,-9.4,.,2.5,.,.
CN1C(=O)C(=Cc2ccc(N3CCCCC3)o2)C(=O)N(C)C1=S,.,.,-1.2,.,-2.5,2.6
O=c1c(Cl)c(Cl)cnn1Cc1ccc(F)cc1,.,.,-10.1,.,35.3*,-6.5
NCCCCC1CN=C(N)N1CCc1cccc2ccccc12 (configuration not stated),4.8,5.5,.,3.2,.,.
COc1ccccc1C=C1SC(=S)NC1=O,.,.,-1.4,.,.,.
CCCCCCCCCn1c2c(c(=N)c3c1CCC3)CCCC2,100.3*,.,.,100.4*,.,47.5
COc1ccc(-c2cc3nc(-c4ccccc4)cc(N4CCC(O)CC4)n3n2)cc1,89.6*,-5.0,-25.0,-10.3,-1.6,-4.2
Cc1cccc(C(=O)NC(=S)NNC(=O)c2ccc(Cl)cc2)c1,84.0,-4.4,2.6,84.5*,1.3,0.9
CC1(C(=O)N2CC3(CC(c4cccc([N+](=O)[O-])c4)=NO3)CC2C(=O)NCC(N)=O)CC1 (configuration not stated),1.6,-0.2,.,5.4,.,.
CN(C)CCn1nnnc1SCC1=C(C(=O)O)N2C(=O)C(NC(=O)Cc3csc(N)n3)C2SC1 (configuration not stated),100.4*,22.4,.,100.3*,.,.
O=C(Nc1cc(Cl)ccc1-n1cncn1)c1ccc([N+](=O)[O-])s1,100.5*,4.9,.,26.8,-9.1,-2.4
Nc1nnc(SCC(=O)c2ccc([N+](=O)[O-])cc2)s1,54.5,3.8,-6.5,95.3*,-5.0,-7.6
CN(C)c1ccc(/C=C/c2ccc3ccccc3n2)cc1,-3.6,15.8,.,-4.1,-0.4,71.3*
CC(=O)Nc1ccc(NC(=O)CSc2ncc(C(=O)Nc3ccc(Cl)cc3)c(=O)n2C)cc1,-0.4,6.0,.,3.2,23.4,-7.3
O=C(O)c1ccc2c(c1)[C@@H]1C=CC[C@@H]1[C@H](c1ccccn1)N2,-13.0,7.7,54.3*,11.1,9.3,-3.8
